Compounds with a hit are over-represented: about 0.9% of the library has one in this group of screens.
TDP1 inh = qHTS Assay for Inhibitors of Tyrosyl-DNA Phosphodiesterase (TDP1). 350,000 tested, 0.28% active. AID 485290, 2010. recombinant TDP1, AlphaScreen DNA substrate cleavage. Potency, µM (doses to about 130 µM), without a hit: top-dose activity change, negative = inhibition, actives largely listed as inhibitors; note: nearly all actives have a fitted effect of over 40% in size
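Tdp1 1 nM final; 15 min RT w/ cpd; substrate 15 nM, 5 min; beads 10 ug/ml, 10 min; AlphaScreen read. Neg ctrl: no enzyme.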
APE1 inh-1 = qHTS Assay for Inhibitors of the Human Apurinic/apyrimidinic Endonuclease 1 (APE1); DNA repair nuclease/redox regulator APEX1 (Homo sapiens), P27695; recombinant APE1, TAMRA/BHQ-2 abasic DNA cleavage fluorescence; Potency, µM (doses to about 65.8 µM), for inactives: at the highest dose activity change, negative = inhibition, most hits filed as inhibitors; 350,000 tested, 0.35% active;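 note: plate controls were vehicle for no effect and reference inhibitor for full effect; nearly all actives have a fitted effect of over 55% in size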
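Quantitative HTS: incision of a TAMRA/BHQ-2 double-stranded substrate bearing a tetrahydrofuran abasic site by 0.75 nM APE1 raises fluorescence. Substrate 50 nM final, added after 15 min compound preincubation at room temperature; progress as third-minus-first kinetic read difference.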
Lamin A splicing = qHTS Assay for Modulators of Lamin A Splicing | Potency, µM (series often up to 46.1 µM), for inactives: at the highest dose ratio change, negative = inhibition, most hits filed as inhibitors | 200,000 tested, 0.01% active | HeLa LMNA splicing GFP/RFP minigene ratio, 48 h; active = well fitted inhibition curve with a large enough effect in the signal ratio, with a control signal flat, not every such curve was filed as active; inconclusive = small, poorly fitted or top-dose-only effect, or effect the other way, or a change in a side signal; the % refers to the signal ratio
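S3 HeLa cells stably expressing lamin A-EGFP splicing minigene plus DsRed2, 600 cells/well, 48 h compound exposure at 37C. Laser-scanning cytometry; analysed as GFP (500-530 nm)/RFP (575-640 nm) total intensity ratio; 0.5% DMSO vehicle.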
GCN5L2 inh = qHTS Assay for Inhibitors of GCN5L2 | Histone acetyltransferase KAT2A (Homo sapiens), Q92830 | GCN5L2 HAT assay, ThioGlo1 CoA-SH fluorescence | Potency, µM (series often up to 58.9 µM), for the others: at the top dose activity change, negative = inhibition, hits mostly inhibitors | 390,000 tested, 0.21% active | AID 504327, 2011
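Compounds, pin-transferred from DMSO stocks, meet 20nM GCN5L2 for 15 min before the reaction begins with H3(1-25) peptide (75uM) and acetyl-CoA (70uM). Thiol-reactive ThioGlo1 reports CoA release over 20 min at room temperature.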
BLM helicase inh = qHTS Assay for Inhibitors of Bloom's syndrome helicase (BLM) | recombinant BLM DNA unwinding, fluorescence dequenching | RecQ-like DNA helicase BLM (Homo sapiens), P54132 | Potency, µM (top dose mostly 56.1 µM), inactives show at the highest dose activity change, negative = inhibition, usual class: inhibitors | 350,000 tested, 0.2% active;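 note: plate controls were vehicle for no effect and no enzyme for full effect; nearly all actives have a fitted effect of over 35% in size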
RECQ1 inh = qHTS Assay for Inhibitors of RecQ-Like Dna Helicase 1 (RECQ1); ATP-dependent DNA helicase Q1 (Homo sapiens), P46063; RECQ1 DNA unwinding, red fluorescence kinetic read; Potency, µM (doses to about 57.3 µM), for the others: at the top dose activity, negative = inhibition, usual class: inhibitors; 240,000 tested, 0.54% active;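 note: plate controls were vehicle for no effect and no enzyme for full effect; nearly all actives have a fitted effect of over 30% in size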
Target sequence (P46063 whole entry, looked up): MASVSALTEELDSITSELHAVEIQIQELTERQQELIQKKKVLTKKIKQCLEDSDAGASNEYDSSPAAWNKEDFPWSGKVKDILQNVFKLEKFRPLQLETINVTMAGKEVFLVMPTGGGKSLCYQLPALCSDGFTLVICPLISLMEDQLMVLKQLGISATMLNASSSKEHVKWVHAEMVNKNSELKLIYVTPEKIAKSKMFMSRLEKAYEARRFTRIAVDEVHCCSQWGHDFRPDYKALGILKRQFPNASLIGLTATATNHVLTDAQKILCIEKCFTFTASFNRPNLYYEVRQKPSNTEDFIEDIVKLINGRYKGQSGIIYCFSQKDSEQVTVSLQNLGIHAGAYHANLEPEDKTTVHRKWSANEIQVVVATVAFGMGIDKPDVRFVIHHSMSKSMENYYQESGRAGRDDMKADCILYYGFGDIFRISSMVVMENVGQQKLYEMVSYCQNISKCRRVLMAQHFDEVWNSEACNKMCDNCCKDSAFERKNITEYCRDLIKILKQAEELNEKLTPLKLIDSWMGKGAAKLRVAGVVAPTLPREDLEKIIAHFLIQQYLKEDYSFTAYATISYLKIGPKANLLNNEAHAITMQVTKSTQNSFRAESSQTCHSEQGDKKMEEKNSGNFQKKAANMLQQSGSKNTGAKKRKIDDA
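RECQ1T1 50 nM; forked duplex (20 bp + 30-nt ss tails) 200 nM, ATP 2 mM final; pH 8.0, 2 mM MgCl2, 2.5 ug/ml poly(dI-dC); 15 min compound preincubation; discontinuous kinetic read over 2 h at RT.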
APE1 dye cs = Counterscreen for APE1 Inhibitors: Fluorescent Dye Displacement Assay. shares compounds with APE1 inh-1. DNA fluorescent dye displacement counterscreen, fluorescence. Potency, µM (highest dose often 28.5 µM), for inactives: at the highest dose activity change, negative = inhibition, usual class: inhibitors. 480 tested, 7% active;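 note: loss of thiazole orange fluorescence as the dye is displaced from duplex DNA; 0% = ThO with dsDNA and no compound and -100% = ThO without dsDNA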
Endo IV inh = Counterscreen for APE1 Inhibitors: qHTS Assay for Inhibitors of Endonuclease IV; shares compounds with APE1 inh-1; E. coli Endo IV, fluorogenic AP-site DNA cleavage; AID 2565, 2010; 560 tested, 4% active; Potency, µM (highest dose often 27.1 µM), inactives show at the highest dose activity change, negative = inhibition, most hits filed as inhibitors;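 note: plate controls were uninhibited enzyme wells for no effect and no enzyme buffer wells for full effect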
APE1 inh-2 = Confirmation qHTS Assay for Inhibitors of the Human Apurinic/apyrimidinic Endonuclease 1 (APE1); shares compounds with APE1 inh-1; purified APE1, fluorogenic abasic-site DNA cleavage; Potency, µM (series often up to 57.1 µM), for the others: at the highest dose activity change, negative = inhibition, hits mostly inhibitors; 750 tested, 44% active; AID 2572, 2010; note: nearly all actives have a fitted effect of over 30% in size
APE1 FP inh = qHTS FP-Based Assay for Inhibitors of the Human Apurinic/apyrimidinic Endonuclease 1 (APE1); shares compounds with APE1 inh-1; APE1 binding to TAMRA-labelled double-stranded DNA, fluorescence polarization displacement; Potency, µM (titrated, usually from 28.5 µM), for inactives: at the highest dose activity, negative = inhibition, hits mostly inhibitors; 480 tested, 7% active; AID 2573, 2010
Active calls of the source: *; i = inactive; ? = inconclusive; nt = no result given; [ ] = another dose, or the depositor's remark. Unless noted, calls come from the whole dose curve; as a rule, active = well fitted curve in the direction sought with a large enough effect; inconclusive = small, poorly fitted or top-dose-only effect, or another doubt; inactive = no such curve, though single readings can be large; an effect the other way counts as inactive or inconclusive. Unless noted, % is set by controls: 0 for no effect and ±100 for the full control effect; potency is the fitted concentration of half-maximal effect.

SMILES	TDP1 inh	APE1 inh-1	Lamin A splicing	GCN5L2 inh	BLM helicase inh	RECQ1 inh	APE1 inh-2	others
CC(=O)Oc1ccc2c(=O)c(/C=N/c3cc(=O)[nH]c(=S)[nH]3)coc2c1	79µM*	6%	nt	-26%	0%	0%	-39%
O=C1N/C(=C/c2cccn2-c2ccc(F)cc2)C(=O)N1Cc1ccccc1	6%	0%	-8%	-5%	-8%	-15%	nt
O=c1oc2ccc(NS(=O)(=O)c3cccc4cccnc34)cc2s1	nt	8%[12.4 µM]	nt	-4%	-2%	nt	nt
COc1cccc(-c2nc(NCc3ccccc3OC)c3ccccc3n2)c1	nt	14%	?	-1%	-8%	-16%	nt
O=C(O)c1cccc(-n2cccc2/C=C2\NC(=O)N(Cc3ccc(F)cc3)C2=O)c1	?	10µM*	-15%[46 µM]	-10%	-9%	-28%	10µM*	APE1 dye cs=-6%;Endo IV inh=-4%;APE1 FP inh=?
N#Cc1c(-c2cccc(Br)c2)no[n+]1[O-]	nt	-10%	nt	nt	nt	nt	nt
CC1=CCC(C(=O)O)C(C(=O)Nc2ccc(-c3nc4ccc(C)cc4s3)cc2)C1 (configuration not stated)	25µM*	?	nt	-11%	-7%	-26%	-28%
O=c1ccc2[n+]([O-])c3ccc(O)cc3oc-2c1	8%	25µM*	nt	?	nt	16µM*	13µM*	APE1 dye cs=14%;Endo IV inh=?;APE1 FP inh=0.018µM*
CC(C)Nc1oc(-c2ccccc2)nc1-c1cccc2ccccc12	8%	-4%	nt	nt	2%	-2%	nt
O=C(COC(=O)c1cccnc1Cl)NCc1ccco1	40µM*	?	25%[46 µM]	0%	-8%	i	?
N#Cc1c(-c2ccc([N+](=O)[O-])cc2)no[n+]1[O-]	nt	7%	nt	nt	nt	nt	nt
COc1cc2c(cc1OC)C1=NC(=O)CN1C(SCc1ccc(C)cc1)=N2	12%	-5%	-2%	1%	3%	-17%	nt
CN1C2CCC1CC(OC(=O)c1c[nH]c3ccccc13)C2 (configuration not stated)	4%[56.1 µM]	19%	?	-4%	-9%	?	-22%	Endo IV inh=-12%[57.1 µM]
O=C(CSc1nc2ccccc2c(=O)[nH]1)Nc1ccc(C(=O)O)cc1	50µM*	-7%	0%[46 µM]	-2%	-2%	16%	-9%

Compound activity as filed in PubChem BioAssay.
